Screening results as filed in PubChem BioAssay.
HSF1 inhib: HSF1 inhibitors in luciferase reporter cells, primary screen, cell-based, NIH3T3, luminescence | hit rate 0.77% among 300,000 | NIH3T3-HGL HSE-luciferase, MG132-induced, luminescence 8 h; stronger effect = lower value | activity change, negative = inhibition, % at 7.5 µM (by protocol);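 active means more than half of replicate wells show activity change below -50%, luminescence cut by over half; inconclusive means some wells, but at most half, below -50%; inactive means no replicate well below -50%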;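 further: luciferase reports HSF-1 transcriptional activity via heat shock element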
esBAF inh: Bmi1 luciferase reporter increase in mESCs, primary screen, esBAF inhibitor project, mouse ES cells, Bmi1 luciferase knock-in, single point. 24 h; 100% = twice the neutral-well signal. reporter increase, % at 12.5 µM. hit rate 2% among 350,000. AID 602393, 2012; in the data active means activation above about 40%; inconclusive means no clear call, values can overlap the other calls;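 further: a rise in the Bmi1 reporter signal indicates esBAF inhibition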
Wnt bcat act: Wnt/beta-catenin pathway activators, primary screen, cell-based, plate reader, single point; activation, % at 9.35 µM; AID 743398, 2014; Wnt/beta-catenin reporter cell assay, activator; hit rate 1.2% among 300,000; in the data active means activation above about 30%, passing the limit was not always enough; inconclusive means no clear call, values can overlap the other calls
SMARCA2 activ: SMARCA2 (BRM) function activators, primary screen, cell-based, luminescence, high throughput | activation, % at 9.1 µM | MG213 cells, MMTV-luciferase reporter, dexamethasone, overnight | hit rate 1% among 370,000 | AID 652017, 2013; in the data active means activation above about 7.8%
MITF act: activators of MITF-driven TRPM1 promoter reporter, primary screen, cell-based, SK-MEL-5, luciferase, single point; SK-MEL-5 TRPM1-promoter luciferase, 24 h; % of positive control, neutral wells = 0; activation, % at 12.5 µM; hit rate 0.75% among 300,000; AID 588334, 2011;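 active means mean activation of at least 80% with every replicate also reaching 80%; inconclusive means mean reaches 80% but some replicate falls short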
HSF-1 act: HSF-1 activators, primary screen, NIH3T3-HGL cells, MG132 stress, luminescence, single point; NIH3T3-HGL HSF-1 luciferase reporter, 8 h; 100% = twice DMSO control signal; activation, % at 9 µM; hit rate 1.7% among 300,000;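 active means mean replicate activation of at least 50% with a set share of replicates each reaching 50%; inconclusive means only one of those two conditions met; inactive means mean below 50% and too few replicates reaching it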
Numbers stand for hits; 0 = inactive; ? = inconclusive; - = no result given. Compounds with a hit are over-represented: about 4.3% of the library has one in this group of screens.

SMILES | HSF1 inhib | esBAF inh | Wnt bcat act | SMARCA2 activ | MITF act | HSF-1 act
COc1cc(C2NC(=O)c3ccccc3O2)cc(OC)c1OC (stereo unspecified) | 0 | 0 | 0 | 0 | - | 0
COc1cc(/C=C(\C#N)c2nc3ccc(C)cc3[nH]2)c([N+](=O)[O-])cc1OC | 0 | 0 | 0 | 0 | 0 | 64
O=C(C[C@H]1CC[C@H]2[C@@H](COC[C@@H](O)CN2C(=O)c2ccccc2F)O1)N1CCOCC1 | - | 0 | - | - | - | -
CCC(C)NC(=O)c1ccc2c(Cl)c3c(nc2c1)CCC3 (stereo unspecified) | 0 | 53 | 42 | 0 | 0 | 0
COc1ccc2nc(-c3ccc(N)cc3)[nH]c2c1 | 0 | 0 | 69 | 0 | 0 | 0
C[C@@H]1CN([C@@H](C)CO)C(=O)c2c(c3ccccc3n2C)-c2ccccc2CO[C@@H]1CN(C)C(=O)Nc1ccc2c(c1)OCO2 | - | 50 | - | - | - | -
CCN1C(=O)CS/C1=N\S(=O)(=O)c1ccc(Cl)cc1 | 0 | 0 | 0 | 0 | 0 | 0
C[C@@H]1CN([C@@H](C)CO)C(=O)c2cc(NC(=O)C3CC3)ccc2O[C@@H]1CN(C)S(=O)(=O)c1ccc(F)cc1 | - | 0 | - | - | - | -
COc1cccc(OC)c1C(=O)Nc1nc2cc3c(cc2s1)OCO3 | 0 | 0 | 0 | 0 | 0 | 0
COc1ccc(Cc2c(-c3ccccc3)nc3ccc(Br)cn23)c(C)c1 | - | 61 | 0 | 0 | - | -
C[C@@H]1CN([C@H](C)CO)C(=O)c2cc(-c3ccc(C#N)cc3)cnc2O[C@@H]1CN(C)Cc1ccccn1 | - | 0 | - | - | - | -
Cc1ccc(OCc2nc(C#N)c(NCc3ccco3)o2)cc1 | 0 | 0 | 0 | 0 | - | 0
CCCC(=O)Nc1ccc2c(c1)C(=O)N(C)C[C@@H](OC)[C@H](C)CN(C(=O)CN(C)C)[C@@H](C)CO2 | - | 0 | - | - | - | -
O=C(c1nnc(-c2ccncc2)o1)c1ccccc1Cl | 0 | 0 | 35 | 0 | 0 | 0
COCC(=O)Nc1ccc2c(c1)OC[C@H](C)N(Cc1cccnc1)C[C@@H](C)[C@H](OC)CN(C)C2=O | - | 0 | - | - | - | -
COc1ccc(C(=O)C[n+]2cn(C(F)F)c3ccccc32)c(F)c1 | 0 | 52 | 0 | 0 | 0 | ?
O=C(Nc1nnc(Cc2ccccc2)s1)c1ccco1 | 0 | 46 | 0 | 0 | 0 | 0
CCOc1ccc(Nc2nc3ccccc3n2C)cc1 | 0 | 51.8 | 0 | 0 | 95.0 | 72.2
COc1ccccc1NC(=O)N[C@@H]1C=C[C@@H](CC(=O)NCc2ccc(Cl)c(Cl)c2)O[C@H]1CO | - | 0 | - | - | - | -
CN(C)c1ccc(NS(=O)(=O)c2ccc(-c3csnn3)cc2)cc1 | 0 | - | 0 | 0 | - | 0
C[C@@H]1CN([C@@H](C)CO)C(=O)c2cc(-c3ccc(F)cc3)cnc2O[C@H]1CN(C)C(=O)C1CCC1 | - | 0 | - | - | - | -
CCOC(=O)c1c(NC(=O)CSC(=S)N(C)C)sc(C)c1C | 0 | - | 0 | 0 | 0 | 84.8
COc1ccc(C2=Nn3c(nnc3-c3ccccc3OC)SC2)cc1OC1CCOC1 (stereo unspecified) | - | 0 | 0 | 0 | 0 | -
C[C@@H]1CN([C@@H](C)CO)C(=O)c2cc(C#CC(C)(C)O)cnc2O[C@H]1CN(C)C(=O)CC1CC1 | - | 0 | - | - | - | -
O=C(c1ccco1)N1CCN(c2ncnc3c(-c4ccccc4)nsc23)CC1 | 0 | - | 0 | 0 | 0 | 51
SMILES | HSF1 inhib | esBAF inh | Wnt bcat act | SMARCA2 activ | MITF act | HSF-1 act
Brc1ccc(CSc2nnc(-c3ccccn3)n2Cc2ccco2)cc1 | 0 | 0 | 0 | 0 | 0 | 145.1
Cc1ccc(S(=O)(=O)N2CCC(C(=O)N[C@@H](Cc3ccccc3)C(=O)O)CC2)cc1 | -78 | 0 | - | 0 | - | 0
O=C(O)c1cc(-c2ccc3c(c2)OCO3)nc2ccccc12 | 0 | 0 | 0 | 0 | 0 | 0
O=C(NC(=S)Nc1ccccn1)c1ccc([N+](=O)[O-])cc1 | 0 | 77 | - | 0 | 0 | 0
COc1cc(/C=N/NC(=O)CN2CCCCC2)ccc1OCc1ccc(Br)cc1 | 0 | - | - | 0 | ? | 79.1
COc1ccc(/C=C(\C#N)C(=O)NCc2ccccc2)cc1O | 0 | 0 | 0 | 0 | 0 | 0
CO[C@@H](CN(C)C(=O)c1cc(Cl)cc(Cl)c1)[C@@H](C)CN(C(=O)Nc1ccc(F)cc1)[C@@H](C)CO | - | 0 | - | - | - | -
COc1ccc(Nc2oc(COc3cccc(C)c3)nc2C#N)cc1 | 0 | 0 | 43 | 0 | 0 | 0
O=C(Nc1nccs1)c1csc2c1CCCC2 | 0 | 63 | - | 0 | 0 | 0
CCCc1cc(C(=O)Nc2ccc(F)cc2F)no1 | 0 | 68 | 0 | 0 | - | 0
O=C(Nc1ccc(Cl)cc1)c1ccc2snnc2c1 | 0 | 57 | 0 | 0 | 0 | 0
Cc1ccc(C2/C(=C(\O)c3cnn(-c4ccccc4)c3C)C(=O)C(=O)N2CCN(C)C)o1 (stereo unspecified) | 0 | 48 | 0 | 0 | - | 66
O=C(Nc1ccccc1)N[C@@H]1CC[C@@H](CCNS(=O)(=O)c2ccccc2F)O[C@H]1CO | - | 0 | - | - | - | -
COc1ccc(NC(=O)Nc2ccc3c(c2)C(=O)N(C)C[C@H](OC)[C@@H](C)CN[C@H](C)CO3)cc1 | - | 0 | - | - | - | -
Cc1ccccc1-c1cnc2c(c1)C(=O)N([C@H](C)CO)C[C@H](C)[C@@H](CN(C)Cc1cncnc1)O2 | - | 0 | - | - | - | -
CCCCN1CCc2c([nH]c3ccc(C)cc23)C1=O | 0 | ? | 37 | 0 | 0 | ?
C[C@@H]1CCCCO[C@H](CN(C)Cc2ccc3c(c2)OCO3)[C@@H](C)CN([C@@H](C)CO)C(=O)c2cc(NC(=O)c3ccccc3)ccc2O1 | - | 0 | - | - | - | -
COc1cc(/C=N/NC(=S)NC2CC3C=CC2C3)cc(OC)c1OC (stereo unspecified) | 0 | - | 0 | 0 | - | 163.8
O=C(C[C@H]1C=C[C@@H](NC(=O)CC2CC2)[C@@H](CO)O1)NCC(F)(F)F | - | 0 | - | - | - | -
Cc1ccc2oc(=O)c(/C=C(\O)c3ccccc3)nc2c1 | 0 | - | 0 | 0 | 0 | 0
CCC(=O)N[C@@H]1CC[C@H](CCNC(=O)Nc2ccc(F)cc2)O[C@H]1CO | - | 0 | - | - | - | -
CC(C)CCNC(=O)c1ccc2c(SCC(=O)O)c3c(nc2c1)CCC3 | -86 | 0 | 0 | 0 | 0 | 0
CCc1ccccc1-n1c(SCC(=O)Nc2ccc3c(c2)OCCO3)nc2[nH]ncc2c1=O | -68 | 0 | - | 0 | 0 | 0
O=C(N/N=C\c1ccc(Cl)s1)c1cccs1 | 0 | 72.3 | - | 0 | 0 | 0
COc1cccc(Sc2ccccc2/C=N/NC(N)=O)c1 | 0 | - | 0 | 0 | 0 | 56.8
Cc1nc2ccc(C(=O)Nc3ccc(N(C)C)cc3)cc2s1 | 0 | - | 0 | 0 | 0 | 0
